± gives the standard deviation of the averaged measurements.
Assays:
[1] = test system: DLD1; test: cell viability (CellTiter-Glo) relative to plate median (fraction of plate median); higher = more viable cells; conditions: 5 µM; treatment time 24 h; reporter: 7TFP
Outline: (§1)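 On parallel plates, a Tecan F500 reader recorded either firefly luciferase or CellTiterGlo luminescence. The plates held colorectal cancer cells stably transduced with lentiviral TCF/Wnt firefly luciferase reporters (7TFP or TCF4/Wnt), seeded in 384-well format and treated 24 h later with library compounds at a final 5 µM for 24 h. Per-well signals were normalised to the plate median (webcellHTS2, additive, no log transformation), and two independent replicates were averaged.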

[2] = test system: HCT116; test: as above; conditions: 5 µM; treatment time 24 h; reporter: TCF4/Wnt
Outline: as §1

[3] = test system: SW480; test: as above; conditions: 5 µM; treatment time 24 h; reporter: 7TFP
Outline: as §1

[4] = test system: DLD1; test: TCF/Wnt firefly luciferase reporter signal relative to plate median (fraction of plate median); higher = higher Wnt reporter signal; conditions: 5 µM; treatment time 24 h; reporter: 7TFP
Outline: as §1

[5] = test system: SW480; test: as above; conditions: 5 µM; treatment time 24 h; reporter: 7TFP
Outline: as §1

Row | SMILES | cell viability [1] | cell viability [2] | cell viability [3] | TCF/Wnt firefly luciferase reporter signal [4] | TCF/Wnt firefly luciferase reporter signal [5]
1 | COc1ccc2cc(CCC(C)=O)ccc2c1 | 0.968 ± 0.074 | 0.905 ± 0.09 | 0.925 ± 0.0085 | 1.24 ± 0.27 | 1.25 ± 0.035
2 | Cc1cc(O)cc(=O)o1 | 1.05 ± 0.064 | 1.07 ± 0.05 | 1.04 ± 0.028 | 0.988 ± 0.1 | 1.03 ± 0.21
3 | C[C@]12CCC(=O)C=C1CC[C@@H]1[C@@H]2[C@@H](O)C[C@@]2(C)[C@H]1CC[C@]2(O)C(=O)CO | 1.06 ± 0.071 | 1.05 ± 0.057 | 1.04 ± 0.028 | 0.951 ± 0.11 | 0.935 ± 0.04
4 | COc1ccc2c(c1)CC[C@@H]1[C@@H]2CC[C@]2(C)[C@@H](O)CC[C@@H]12 | 0.928 ± 0.093 | 0.953 ± 0.15 | 1 ± 0.064 | 0.885 ± 0.18 | 0.969 ± 0.16
5 | COC(=O)C1=C(C)NC(C)=C(C(=O)OC)C1c1ccccc1[N+](=O)[O-] | 1.05 ± 0.14 | 0.995 ± 0.11 | 1.06 ± 0.028 | 1.04 ± 0.11 | 1.06 ± 0.078
6 | O=c1cc(-c2cccc(O)c2)oc2ccc(O)cc12 | 1.05 ± 0.09 | 0.98 ± 0.0057 | 1 ± 0.036 | 1.19 ± 0.16 | 1.19 ± 0.14
7 | CC[C@H](c1ccc(O)cc1)[C@@H](CC)c1ccc(O)cc1 | 1.05 ± 0.028 | 1.12 ± 0.078 | 1.04 ± 0.057 | 1.125 ± 0.0071 | 1.09 ± 0.092
8 | CC(O)(P(=O)(O)O)P(=O)(O)O | 0.949 ± 0.073 | 0.943 ± 0.032 | 0.956 ± 0.037 | 1 ± 0.13 | 0.968 ± 0.06
9 | CCC[C@H](N[C@@H](C)C(=O)N1[C@H](C(=O)O)C[C@@H]2CCCC[C@@H]21)C(=O)OCC | 1.03 ± 0.05 | 1.08 ± 0.035 | 0.961 ± 0.037 | 0.982 ± 0.025 | 1.08 ± 0.078
10 | COc1cccc2c1CCC1CC(=O)CC[C@]21C (stereo not given in full) | 1.06 ± 0.014 | 1.02 ± 0.086 | 1.02 ± 0.035 | 0.972 ± 0.016 | 1.04 ± 0.17
11 | CC1=C(/C=C/C(C)=C/C=C/C(C)=C/C=C/C=C(C)/C=C/C=C(C)/C=C/C2=C(C)CCCC2(C)C)C(C)(C)CCC1 [beta-CAROTENE] | 0.966 ± 0.0042 | 1 ± 0.064 | 0.984 ± 0.0014 | 0.932 ± 0.018 | 0.983 ± 0.052
12 | CCOC(=O)[N-]c1c[n+](N2CCOCC2)no1 | 1.065 ± 0.0071 | 1.01 ± 0.089 | 1.02 ± 0.035 | 0.984 ± 0.037 | 1.11 ± 0.078
13 | O=C(O)c1cc(O)c2c(c1)[C@H]([C@H]1c3cc(C(=O)O)cc(O)c3C(=O)c3c(O[C@@H]4O[C@H](CO)[C@@H](O)[C@H](O)[C@H]4O)cccc31)c1cccc(O[C@@H]3O[C@H](CO)[C@@H](O)[C@H](O)[C@H]3O)c1C2=O | 0.943 ± 0.028 | 0.967 ± 0.12 | 1.01 ± 0.018 | 1.08 ± 0.19 | 1.01 ± 0.071
14 | Cc1c(C)c2c(c(C)c1O)CCC(C)(COc1ccc(CC3SC(=O)NC3=O)cc1)O2 (stereo not given) | 1.05 ± 0.085 | 1.04 ± 0.071 | 1.06 ± 0.021 | 0.942 ± 0.11 | 1.04 ± 0.021
15 | COc1ccc(-c2cc(=O)c3c(O)cc(OC)c(OC)c3o2)c(OC)c1 | 0.978 ± 0.088 | 0.988 ± 0.016 | 1.02 ± 0.064 | 0.9025 ± 0.005 | 0.896 ± 0.067
16 | Cc1ccc(C)c(OCCCC(C)(C)C(=O)O)c1 | 0.985 ± 0.092 | 0.986 ± 0.034 | 1.01 ± 0.015 | 1.015 ± 0.0071 | 1.06 ± 0.05
17 | COc1ccc([C@@H](C)C(=O)c2ccc(O)cc2O)cc1 | 1.04 ± 0.098 | 1.09 ± 0.071 | 1.025 ± 0.0071 | 1.02 ± 0.071 | 1.07 ± 0.1
18 | COc1ccc2c(c1)[C@@]1(C)CCC(=O)C[C@H]1CC2 [5beta-12-METHOXY-4,4-BISNOR-8,11,13-PODOCARPATRIEN-3-ONE] | 0.9975 ± 0.0035 | 1.07 ± 0.071 | 1.01 ± 0.037 | 1.18 ± 0.2 | 1.05 ± 0.057
19 | COC(=O)C[C@H]1C(C)(C)C(=O)[C@@H]2CC3=C4CC(=O)O[C@@H](c5ccoc5)[C@]4(C)CC[C@@H]3[C@@]1(C)C2=O | 1.01 ± 0.016 | 1.01 ± 0.014 | 1.035 ± 0.0071 | 0.924 ± 0.0028 | 1.03 ± 0.035
20 | O=C(O)C(S)C(S)C(=O)O (stereo not given) | 1.04 ± 0.05 | 1.03 ± 0.099 | 1.01 ± 0.096 | 0.904 ± 0.1 | 1.004 ± 0.0078
21 | C1CCC(C(CC2CCCCN2)C2CCCCC2)CC1 (stereo not given) | 1.05 ± 0.05 | 0.983 ± 0.052 | 1.12 ± 0.021 | 0.971 ± 0.013 | 1.03
22 | NCCCCCC(=O)O | 0.888 ± 0.054 | 1.02 ± 0.014 | 0.972 ± 0.083 | 1 ± 0.11 | 1.01 ± 0.081
23 | COc1ccc([C@@H]2Sc3ccccc3N(CCN(C)C)C(=O)[C@@H]2OC(C)=O)cc1 | 0.931 ± 0.17 | 0.975 ± 0.028 | 1.01 ± 0.033 | 0.883 ± 0.029 | 0.989 ± 0.059
24 | OC[C@H]1O[C@@H](O[C@@H]2[C@@H](CO)OC(O)(CO)[C@H]2O)[C@H](O)[C@@H](O)[C@H]1O (mixture of isomers) | 0.999 ± 0.0014 | 0.99 ± 0.028 | 0.984 ± 0.0028 | 1.07 ± 0.18 | 1.02 ± 0.034
25 | C=C1C(=O)O[C@@H]2C[C@@]3(C)CCC[C@H](C)C3=C[C@H]12 | 1.01 ± 0.02 | 0.875 ± 0.027 | 0.96 ± 0.0057 | 0.985 ± 0.0057 | 1.03 ± 0.067
26 | NC(=O)NCCC[C@H](N)C(=O)O | 1 ± 0.12 | 1 ± 0.051 | 1.015 ± 0.0071 | 0.944 ± 0.043 | 0.864 ± 0.083
27 | C[C@@H]1CC[C@@]2(OC1)O[C@H]1C[C@H]3[C@@H]4CC[C@H]5C[C@@H](O)CC[C@]5(C)[C@H]4CC[C@]3(C)[C@H]1[C@@H]2C | 0.953 ± 0.0057 | 0.875 ± 0.037 | 1.01 | 1.06 ± 0.028 | 0.931 ± 0.037
28 | CC1(C)O[C@@H]2[C@@H](CO[C@@]3(COS(N)(=O)=O)OC(C)(C)O[C@@H]23)O1 | 0.925 ± 0.042 | 1.04 ± 0.014 | 1.03 ± 0.052 | 1.12 ± 0.11 | 0.845 ± 0.12
29 | C[C@H]1CCC/C=C/C(=O)c2c(O)cc(O)cc2CC(=O)O1 [Dehydro-Curvularin] | 0.9905 ± 0.005 | 1.08 ± 0.014 | 1.02 ± 0.03 | 1.095 ± 0.0071 | 1 ± 0.07
30 | C[C@]12CCC(=O)C=C1CC[C@@H]1[C@@H]2[C@@H](O)C[C@@]2(C)[C@H]1CC[C@]2(O)C(=O)COP(=O)(O)O | 0.949 ± 0.0099 | 0.974 ± 0.065 | 0.969 ± 0.03 | 1.01 ± 0.025 | 1.07 ± 0.014
